Reference: PubChem BioAssay AID1851 (National Center for Advancing Translational Sciences (NCATS), 2009)
Among all 16,000 compounds or so, about 4,000 (25%) were called active. Another 26% or so got no clear call; they are omitted. These entries were drawn from the full list. Values without a mark were called inactive. Calls come from the whole dose curve; as a rule, active = well fitted curve in the direction sought with a large enough effect; inconclusive = small, poorly fitted or top-dose-only effect, or effect the other way; inactive = no such curve, though single readings can be large or run the other way.

Molecular target: Cytochrome P450 2C9 (Homo sapiens) (UniProt P11712)
Sequence (P11712 whole entry, looked up): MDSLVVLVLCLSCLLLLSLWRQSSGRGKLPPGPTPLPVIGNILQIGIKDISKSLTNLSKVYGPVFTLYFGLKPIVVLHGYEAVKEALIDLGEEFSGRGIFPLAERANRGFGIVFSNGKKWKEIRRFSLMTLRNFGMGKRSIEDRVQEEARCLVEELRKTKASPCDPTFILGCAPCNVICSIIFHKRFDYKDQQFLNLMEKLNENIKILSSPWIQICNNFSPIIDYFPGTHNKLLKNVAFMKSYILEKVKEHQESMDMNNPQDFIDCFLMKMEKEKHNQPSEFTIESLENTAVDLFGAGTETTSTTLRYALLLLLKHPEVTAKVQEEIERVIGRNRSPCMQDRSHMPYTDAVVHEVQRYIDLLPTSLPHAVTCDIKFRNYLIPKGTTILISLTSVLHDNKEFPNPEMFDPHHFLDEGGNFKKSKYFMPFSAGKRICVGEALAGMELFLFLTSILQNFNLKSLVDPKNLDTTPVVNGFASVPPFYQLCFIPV
Assay: Cytochrome panel assay with activity outcomes
Conditions: recombinant CYP, pro-luciferin dealkylation, luminescence, p450-cyp2c9; series mostly up to 57.1 µM; activity, negative = inhibition: at the top concentration
% is set by controls: 0 for no effect and ±100 for the full control effect.

Compound | activity, negative = inhibition | AC50
Cc1cc(C)c(C#N)c(Oc2ccc(F)cc2)n1 | -7.25% | –
CCn1nc2cc(C(=O)NCC34CC5CC(CC(C5)C3)C4)ccc2c1OC | – | 14.1 µM (active)
N[C@@H](CSCc1ccccc1)C(=O)O | 11.8% [at 11.4 µM] | –
Cc1cc(=O)n2c3ccccc3n(CC(O)CN3CCCCC3)c2c1C#N (centres undefined) | -16.7% | –
COc1cccc(-c2cncnc2N(C)Cc2ccco2)c1 | -5.51% [at 2.29 µM] | –
CCCCSc1nnc(-c2ccc(C)cc2)n1C | 14.8% | –
O=C(Nc1ccc2c(c1)OCCO2)c1cccc2nc3ccccc3nc12 | – | 12.6 µM (active)
C[C@@H](O)[C@H]1C(=O)N2C(C(=O)O)=C(S[C@@H]3CN[C@H](C(=O)N(C)C)C3)[C@H](C)[C@H]12 | 12.1% [at 25.6 µM] | –
Cc1ccc(/C=C2\SC(=S)N(CCCC(=O)Nc3ccccn3)C2=O)cc1 | – | 5.01 µM (active)
CN(C)C(=O)c1ccc(-c2cncnc2NC2CCNCC2)cc1 | 15.8% [at 2.29 µM] | –
CSc1cc2c(cc1C(F)(F)F)N(C(=O)Nc1cccnc1)CC2 | – | 0.00631 µM (active)
CSc1nc(N)nc(-c2cccs2)c1C#N | – | 7.08 µM (active)
Cc1ccccc1NS(=O)(=O)c1ccc2[nH]cc(C(=O)NCCCN3CCOCC3)c(=O)c2c1 | – | 12.6 µM (active)
O=C(O)CN(CCN(CC(=O)O)CC(=O)O)CC(=O)O.[Cu] | 4.98% [at 11.4 µM] | –
COc1cccc(Cn2c(=O)cnc3cnc(Oc4cccc(Cl)c4)nc32)c1 | – | 3.98 µM (active)
CCNc1ncc2nc(-c3ccc(Cl)cc3)c(=O)n(Cc3cccc(OC)c3)c2n1 | 6.87% | –
CCN1CCCC1CNC(=O)C(=O)Nc1ccc(OC)cc1 (centres undefined) | 3.7% | –
Cn1cccc1C(=O)N1CCC2(CC1)CCN(c1ccncc1)CC2 | -17.9% | –
COc1ccc(Oc2ncc3nc(-c4cc(F)cc(F)c4)c(=O)n(C)c3n2)cc1 | -7.05% | –
O=C(C1=C(O)C(=O)N(Cc2ccco2)C1c1ccccc1)c1cccs1 (centres undefined) | – | 8.91 µM (active)
c1ccc(Nc2ncnc3ccc(-c4ccoc4)cc23)cc1 | 1.19% [at 2.29 µM] | –

Compound | activity, negative = inhibition | AC50
COc1cccc(Cn2c(=O)c(-c3ccccc3)nc3cnc(N4CCN(C)CC4)nc32)c1 | -11.1% | –
CC(C)NCCOCCSc1ccc(Cl)cc1 | -5.95% | –
COc1ccc(C(=O)CN2C(=O)NC(C)(c3ccccc3)C2=O)cc1OC (centres undefined) | – | 3.55 µM (active)
Cc1ccc(C(=O)Nc2ccc(Cc3ccncc3)cc2)cc1[N+](=O)[O-] | – | 0.631 µM (active)
COc1ccc(OC)c(Nc2nc(-c3sc(NC(=O)c4ccccc4)nc3C)cs2)c1 | – | 3.55 µM (active)
Clc1cc2c(c(CSC3=NCN(CC4CC4)CN3)c1)OCOC2 | 9.58% [at 11.4 µM] | –
CN(C)[C@@H]1C(=O)C(C(N)=O)=C(O)[C@]2(O)C(=O)C3=C(O)c4c(O)ccc(Cl)c4[C@H](O)[C@H]3C[C@@H]12 | -18.6% | –
CCSc1nnc(NC(=O)CSc2nc3c(cc2C#N)CCCC3)s1 | – | 2.51 µM (active)
Cc1noc(C)c1-c1nc(Nc2ccccc2)c2ccccc2n1 | 2.16% [at 2.29 µM] | –
Cc1ccc(S(=O)(=O)Nc2nc3ccccc3nc2N2CCc3ccccc3C2)cc1 | – | 0.251 µM (active)
O=c1cnc2cnc(Oc3ccccc3)nc2n1Cc1cccs1 | – | 25.1 µM (active)
CC1(C)Cc2ccccc2C(N/N=C/c2cccc(F)c2)=N1 | – | 14.1 µM (active)
CNc1cc(-c2ccccc2CN(C)C)ncn1 | 24.8% [at 2.29 µM] | –
O=C(CCN1C(=O)c2ccccc2C1=O)Oc1ccc2ccccc2c1 | -2.31% | –
CCOC(=O)c1c(C)oc2c1cc(O)c1ccccc12 | – | 1.12 µM (active)
CCc1c(C(=O)O)[nH]c2ccc(Br)cc12 | – | 15.8 µM (active)
O=C(c1c(O)c2ccc(Cl)cc2[nH]c1=O)C1CC1 | -5.08% | –
Cc1ccc(N(C(=O)Cn2nnc(-c3ccc(F)cc3)n2)C(CC(C)C)C(=O)NCC2CCCO2)cc1 (centres undefined) | – | 3.98 µM (active)
Clc1ccc2c(c1)C(c1cccs1)=NNC(c1cccnc1)=N2 | – | 11.2 µM (active)
CN1CCN(c2ncc3nc(-c4cn(C)c5ccccc45)c(=O)n(CCc4ccccc4)c3n2)CC1 | 25.4% | –
CC[n+]1c(/C=C/Nc2ccccc2)oc2ccccc21 | 3.83% | –

Compound | activity, negative = inhibition | AC50
CC(CC(=O)O)(CC(=O)O)C(=O)O | -9.5% [at 11.4 µM] | –
O=C(O)c1ccc(OCc2ccccc2)c(Cl)c1 | -17.5% [at 11.4 µM] | –
Cc1c(Cl)cccc1NC(=O)c1ccc(-n2ccnc2)nc1 | – | 0.0794 µM (active)
CCC(C)(C)N=C(NC#N)Nc1cccnc1 | – | inactive
Cc1ccc(CONC(=O)/N=C/N(C)C)cc1 | -7.04% | –
CCOc1cc(/C=C2\C(=O)N(Cc3ccc(C)cc3)C(C)=C2C(=O)OC)ccc1O | – | 1.41 µM (active)
CN(Cc1ccco1)c1cc(-c2cccc(NS(C)(=O)=O)c2)ncn1 | -0.0487% [at 2.29 µM] | –
Cc1ccc(C)c(NC(=O)Cn2c([N+](=O)[O-])cnc2C)c1 | -22.3% | –
CCOC(=O)c1c(C(C)(C)C)oc2ccc(O)cc12 | – | 20 µM (active)
CCNc1ncc2nc(-c3cc(F)cc(F)c3)c(=O)n(-c3ccc(OC)cc3)c2n1 | 13.1% | –
Cc1cc(Cl)nc2ccc(Cc3ccc4nc(Cl)cc(C)c4c3)cc12 | 0.565% [at 11.4 µM] | –
Cc1ccc(SCCNC(=O)c2ccccc2)cc1 | – | 17.8 µM (active)
O=S(=O)(O)c1ccc(N=Nc2ccccc2)cc1 | -1.61% [at 11.4 µM] | –
C[C@@H]1CC[C@@H]2C(=O)N3[C@@H](CC[C@@H](C)[C@@H]3c3ccc(-c4ccco4)cc3)C(=O)N2[C@H]1c1ccc(-c2ccco2)cc1 | -27.5% [at 11.4 µM] | –
C[C@@H](c1ccccc1)N1C(=O)[C@H]2[C@@H]3[C@H](O)[C@H](O)CC(=O)[C@H]3CC[C@H]2C1=O | -15.7% [at 11.4 µM] | –
c1csc(CNCCCN2CCOCC2)c1 | -17% | –
CCCn1c(-c2ccccc2)nc2c(=O)n(C)c(=O)[nH]c21 | – | 12.6 µM (active)
COc1ccc(CNc2ncnc3ccc(-c4cccnc4)cc23)c(OC)c1 | -24.5% [at 2.29 µM] | –
O=C(c1cccc(F)c1)N1CCC2(CCN(Cc3cc(C(F)(F)F)cc(C(F)(F)F)c3)CC2)CC1 | -1.07% | –
O=C(c1cccc(F)c1)N1CCC2(CC1)CN(c1cccc(-c3ccccc3)c1)C2 | -14.6% | –
O=C(Nc1ccc(F)cc1)c1cc(S(=O)(=O)N2CCCCC2)cs1 | – | 12.6 µM (active)

Compound | activity, negative = inhibition | AC50
CC(C)n1nnnc1SCC(=O)NCCc1ccccc1 | – | 15.8 µM (active)
Cc1ccc(COc2coc(CO)cc2=O)cc1 | -10.7% | –
COc1ccc(C(=O)N2CCC3(CC2)CN(C(=O)Nc2ccccc2)C3)cc1 | 0.0177% | –
Cc1cnc(CNc2ncncc2-c2ccccc2C)cn1 | 3.37% [at 2.29 µM] | –
CCc1cc2c(nc1CC)CCN(CC/C(C)=N/O[C@@H](C)c1cn([C@@H]3COC[C@@H]3O)nn1)C2 | 18.9% [at 11.4 µM] | –
COc1ccccc1C(c1nnnn1C(C)(C)C)N1CCCc2ccccc21 (centres undefined) | – | 3.98 µM (active)
Fc1ccc(SCCc2ccncc2)cc1 | – | 2 µM (active)
COc1cccc(CN2C(=O)N(C(C)C)C(N(O)C(=O)NC(C)C)C2(C)C)c1OC (centres undefined) | – | 15.8 µM (active)
CCOC(=O)CSC1=NC(=O)/C(=C\c2ccc(Cl)cc2)S1 | – | 1.26 µM (active)
O=C(CCN1C(=O)c2ccccc2C1=O)NC(=S)Nc1cccc(Cl)c1 | – | 10 µM (active)
Cc1cc(OCc2nc(N)nc(N)c2-c2ccc(Cl)c(Cl)c2)ccc1[N+](=O)[O-] | – | 1.58 µM (active)
COc1cccc(Cn2c(=O)c(-c3ccc(F)cc3)nc3cnc(N4CCNCC4)nc32)c1 | – | 15.8 µM (active)
CN(C)c1ncc2nc(-c3ccc(F)cc3)c(=O)n(Cc3cccs3)c2n1 | -2.96% | –
CC1(C)O[C@H]2[C@@H](O1)[C@@H](On1nnc3ccc(Cl)cc31)O[C@@H]2[C@@H]1COC(C)(C)O1 | -3.36% [at 11.4 µM] | –
COCCn1c(=O)c(-c2cccs2)nc2cnc(N(C)C)nc21 | -15.4% | –
Cc1onc(-c2c(Cl)cccc2Cl)c1C(=O)N1CCc2ccccc2C1 | – | 3.16 µM (active)
CC(C)C(=O)N[C@H]1CCCN1C(=O)/C=C\c1ccccc1 | -2.39% [at 11.4 µM] | –
N#Cc1cccc(-c2nc3cnc(N4CCNCC4)nc3n(C3CC3)c2=O)c1 | – | 0.631 µM (active)
CC(=O)N1CCC[C@@]2(CCN(c3ccccc3)C2)C1 | 17.6% | –
CC(Oc1ccccc1)C(=O)Nc1nc2c(s1)C(=O)CC(C)(C)C2 (centres undefined) | – | 6.31 µM (active)
c1ccc2c(c1)C(=Nc1ccc(N=C3c4ccccc4-c4ccccc43)cc1)c1ccccc1-2 | -2.68% [at 11.4 µM] | –
